ELG1 genotoxic – induces genotoxicity in HEK293T cells with luciferase-tagged ELG1; AID 504466; HEK293T ELG1-luciferase reporter, luminescence, 16 h; 330,000 compounds, 1.3% hits; Potency, µM (doses to about 46 µM), inactives show at the top dose activity change, positive = activation, hits mostly activators; further: % of control where 0% means no effect; nearly all actives have a fitted effect of over 60% in size
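DMSO vehicle served as control against compound-treated ELG1-luciferase HEK293T cells; exposure lasted 16 hr at 37 °C and 5% CO2, followed by ONE-Glo luminescence detection after 30 min.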
Rab9 promoter act – activates the Rab9 promoter; Potency, µM (doses to about 9.22 µM), inactives show top-dose activation, negative = inhibition, hits mostly activators; Huh7 Rab9 promoter-luciferase reporter, luminescence, 24 h; 320,000 compounds, 2.8% hits; further: % of control where 0% means no effect; nearly all actives have a fitted effect of over 60% in size
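Luminescence from Amplite-detected luciferase (10 minutes, ambient) reports Rab9 promoter activation. Before that, stable Rab9-luciferase Huh7 cells (1500/well, reduced-serum OP-MEM I plus 10% FBS) were exposed to compound for 24 hours at 37C.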
ELG1 repair inh – blocks ELG1-dependent DNA repair in HEK293T cells. HEK293T ELG1-luciferase reporter, luminescence, 16 h; DNA damage induced by 5-fluorouridine. Potency, µM (series often up to 46.1 µM), for inactives: at the highest dose activity change, negative = inhibition, actives largely listed as inhibitors. 330,000 compounds, 2.3% hits. AID 504467; further: on the % scale 0 is the no-effect control and ±100 the full control effect; nearly all actives have a fitted effect of over 55% in size
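Quantitative HTS, concentration-response format. 2,000 cells/well co-treated with 5-fluorouridine and compound, 16 hr in 5% CO2 at 37 °C; ONE-Glo luminescence read after 30 min.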
FLuc counter – firefly luciferase modulation, counter-screen for miR-21 project; purified FLuc, Km substrates, luminescence inhibition; AID 588342; P08659; 360,000 compounds, 6.9% hits; Potency, µM (highest dose often 57.5 µM), inactives show at the top dose activity change, negative = inhibition, usual class: inhibitors;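 further: plate controls were vehicle for no effect and reference inhibitor for full effect; nearly all actives have a fitted effect of over 55% in size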
Target sequence (P08659 whole entry, looked up): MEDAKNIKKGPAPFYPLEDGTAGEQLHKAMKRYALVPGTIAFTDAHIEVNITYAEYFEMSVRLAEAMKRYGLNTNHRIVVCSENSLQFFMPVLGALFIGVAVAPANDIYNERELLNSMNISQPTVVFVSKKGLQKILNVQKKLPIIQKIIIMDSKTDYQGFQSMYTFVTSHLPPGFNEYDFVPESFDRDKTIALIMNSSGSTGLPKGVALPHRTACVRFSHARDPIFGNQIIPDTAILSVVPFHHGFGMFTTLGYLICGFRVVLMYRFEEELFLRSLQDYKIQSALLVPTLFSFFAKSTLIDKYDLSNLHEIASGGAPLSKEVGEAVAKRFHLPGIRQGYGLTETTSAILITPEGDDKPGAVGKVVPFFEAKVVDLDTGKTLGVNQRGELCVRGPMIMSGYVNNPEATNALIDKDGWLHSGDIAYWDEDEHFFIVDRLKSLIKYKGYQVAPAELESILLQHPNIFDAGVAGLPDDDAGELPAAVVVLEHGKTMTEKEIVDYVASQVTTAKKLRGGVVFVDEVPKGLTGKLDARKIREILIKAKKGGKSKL
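Purified P. pyralis luciferase, 10 nM final, with Km-level 10 uM D-luciferin and 10 uM ATP in 50 mM Tris acetate pH 7.5, 10 mM Mg acetate, 0.01% Tween-20, 0.05% BSA; 6-point qHTS titration about 60 µM downward; luminescence read.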
SMN2 splice enh – increases expression of the SMN2 splice variant | HEK293 SMN2-luciferase splicing reporter, luminescence, 30-36 h | Potency, µM (doses to about 46.1 µM), without a hit: top-dose activity change, positive = activation, hits mostly activators | 210,000 compounds, 2.8% hits | AID 1458; further: % of control where 0% means no effect; nearly all actives have a fitted effect of over 55% in size
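qHTS luciferase splicing reporter: luminescence rises when SMN2 exon 7 is included in transfected HEK293 cells. Compound exposure lasted 30-36 h at 37C, with 4.5 mM final sodium butyrate as control, followed by a ONE-Glo read.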
NPC1 prom act – activates the NPC1 promoter | Huh7 NPC1 promoter luciferase reporter, 24 h | Potency, µM (series often up to 9.22 µM), for inactives: top-dose activation, usual class: activators | 320,000 compounds, 2.4% hits; further: % of control where 0% means no effect; nearly all actives have a fitted effect of over 60% in size
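Huh7 cells stably carrying NPC1 promoter–luciferase, plated in Opti-MEM with 10% FBS for 2 h, were exposed to compound in DMSO for 24 h at 37 °C; luciferase reagent was added for 10 min and luminescence read.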
* = called active by the depositor; ? = inconclusive; · = not tested or not shown; [ ] = remark or other dose. Rows were chosen to be rich in hits. Some 9.4% of all compounds tested hit in one or more screens of this group. The call rests on the fitted dose curve; in most records, active means well fitted curve in the direction sought with a large enough effect; inconclusive means small, poorly fitted or top-dose-only effect, or another doubt; inactive means no such curve, though single readings can be large; an effect the other way counts as inactive or inconclusive. Potency means the concentration at half of the fitted maximal effect.

SMILES	ELG1 genotoxic	Rab9 promoter act	ELG1 repair inh	FLuc counter	SMN2 splice enh	NPC1 prom act
Cc1ccc(CNC(=O)c2ccc3nc(N4CCCCC4)sc3c2)cc1	·	·	·	-2%	12%	·
COc1ccc(NC(=O)c2cc(-c3ccccn3)nc3ccccc23)c(OC)c1	-8%	·	8.2µM*	·	·	·
Cc1cc(C)nc(NC(=O)Nc2ccc3c(c2)OCO3)c1	?	0.56µM*	?	?	2.5µM*	0.71µM*
CC(=O)c1cc(-c2ccccc2)n(CCC(=O)Nc2ccc(C(C)C)cc2)c1C	·	·	·	1%	·	·
O=C(NCCc1ccc(Cl)cc1)c1nnc(Cc2ccc(Cl)cc2Cl)o1	·	·	·	2%	-4%	·
Cc1c(O)nc2sc3ccccc3n2c1=O	-2%	0%	4%	-5%	·	0%
CC1Cc2nc(SCC(=O)N3CCN(c4ccccc4)CC3)n(CCc3ccccc3)c(=O)c2S1 (centres undefined)	-34%	0%	15µM*	0%	-23%	-4%
CCc1ccc(S(=O)(=O)c2nnn3c2nc(Nc2cccc(C)c2C)c2sccc23)cc1	·	·	·	2%	·	·
O=C(c1cc(-c2ccc(Br)cc2)nc2ccccc12)N1CCC1	-9%	-7%	-15%	17µM*	·	-1%
CCN(CC(=O)Nc1c(C(=O)OC)[nH]c2ccc(Cl)cc12)c1ccc2c(c1)OCO2	-22%	9%	23µM*	-11%	·	4%
Cc1occc1C(=O)Nc1nnc(-c2cccs2)s1	?	3.2µM*	?	?	3.5µM*	?
O=C(COC(=O)c1ccc(F)c(S(=O)(=O)N2CCOCC2)c1)Nc1ccc2[nH]c(=O)[nH]c2c1	-2%	5%	2%	0%	·	0%
COc1ccc(-c2nc(-c3cccs3)c(-c3cccs3)[nH]2)cc1OC	-3%	0%	21µM*	?	?	0%
COc1cc2c(cc1OC)C1O[C@](c3ccsc3)(C2)Oc2c1c(=O)oc1ccc(F)cc21	·	-7%[1.84 µM]	·	-8%[11.5 µM]	·	1%[1.84 µM]
CCc1ccccc1NC(=O)C1CCCN(c2nnc(-n3c(C)ccc3C)s2)C1 (centres undefined)	·	·	·	-3%	-6%	·
CCOC(=O)Nc1ccc(C(=O)Oc2ccccc2)c(O)c1	16%	?	?	15µM*	8%	19%
Cc1[nH]c2ccccc2c1C(=O)COC(=O)C1CCC(=O)N1 (centres undefined)	0%	1%	-6%	4%	8%	2%
Cc1ccc(C)c(N2CCN(C(=O)c3ccc(NC(=O)c4nsc5ccccc45)cc3)CC2)c1	·	·	·	17µM*	·	·
Cc1ccc2nc(C)cc(SCC(=O)N/N=C/c3ccco3)c2c1	-7%	-6%	-1%	3%	·	-9%
COc1ccc(C(=O)/C=C/C(=O)N(Cc2ccc3c(c2)OCO3)C(C(=O)NC2CCCCC2)c2ccncc2)c(O)c1 (centres undefined)	-5%	2%	7.3µM*	-2%	-28%	-1%
Cc1ccc(OCC(=O)Nc2nnc(S(=O)(=O)N3CCCCC3)s2)cc1	-1%	-6%	-5%	-18%	·	0%
Cc1cc(C)cc(NC(=O)C(Cc2ccccc2)NS(=O)(=O)c2ccc3c(c2)CCC(=O)N3)c1 (centres undefined)	·	·	·	6%	-4%	·
CCOC(=O)c1[nH]c(C)c(C(=O)O)c1C	-4%	-4%	-7%	0%	-9%	0%
COc1cc(NC(=O)c2ccc(Cl)cc2)c(OC)cc1NC(=O)CN1CCOCC1	-3%	-1%	?	?	-9%	0%
COCc1c(CCl)cnc(C)c1O	5%	4%	3%	17µM*	·	-2%
CC(C)C[C@@H](CC(=O)N[C@@H](CCCN)CC(=O)N[C@@H]1CCNC[C@H]1C(=O)N[C@H](CC(=O)N[C@@H](CCC(=O)O)CC(=O)O)Cc1ccccc1)NC(=O)[C@@H]1CNCC[C@H]1N	·	·	·	·	2%	·

Screening results (PubChem)
